Reference: the supplement of paper PMC11732987, “Enantioselective OTUD7B fragment discovery through chemoproteomics screening and high-throughput optimisation” (Communications Chemistry, 2025)

Tests used:
Assay in all cases: log2 ratio of Biotin-Ahx-Ub-VS probe labelling (fragment/DMSO); higher = less target engagement (more negative = stronger competition), active = hit call of the paper (q ≤ 0.05, log2 ratio ≤ -1)
Details in all cases: compound concentration: 200 uM; treatment time: 3 h
USP42 = target: T1, USP42 (UniProt Q9H9J4)
T1 sequence (whole entry): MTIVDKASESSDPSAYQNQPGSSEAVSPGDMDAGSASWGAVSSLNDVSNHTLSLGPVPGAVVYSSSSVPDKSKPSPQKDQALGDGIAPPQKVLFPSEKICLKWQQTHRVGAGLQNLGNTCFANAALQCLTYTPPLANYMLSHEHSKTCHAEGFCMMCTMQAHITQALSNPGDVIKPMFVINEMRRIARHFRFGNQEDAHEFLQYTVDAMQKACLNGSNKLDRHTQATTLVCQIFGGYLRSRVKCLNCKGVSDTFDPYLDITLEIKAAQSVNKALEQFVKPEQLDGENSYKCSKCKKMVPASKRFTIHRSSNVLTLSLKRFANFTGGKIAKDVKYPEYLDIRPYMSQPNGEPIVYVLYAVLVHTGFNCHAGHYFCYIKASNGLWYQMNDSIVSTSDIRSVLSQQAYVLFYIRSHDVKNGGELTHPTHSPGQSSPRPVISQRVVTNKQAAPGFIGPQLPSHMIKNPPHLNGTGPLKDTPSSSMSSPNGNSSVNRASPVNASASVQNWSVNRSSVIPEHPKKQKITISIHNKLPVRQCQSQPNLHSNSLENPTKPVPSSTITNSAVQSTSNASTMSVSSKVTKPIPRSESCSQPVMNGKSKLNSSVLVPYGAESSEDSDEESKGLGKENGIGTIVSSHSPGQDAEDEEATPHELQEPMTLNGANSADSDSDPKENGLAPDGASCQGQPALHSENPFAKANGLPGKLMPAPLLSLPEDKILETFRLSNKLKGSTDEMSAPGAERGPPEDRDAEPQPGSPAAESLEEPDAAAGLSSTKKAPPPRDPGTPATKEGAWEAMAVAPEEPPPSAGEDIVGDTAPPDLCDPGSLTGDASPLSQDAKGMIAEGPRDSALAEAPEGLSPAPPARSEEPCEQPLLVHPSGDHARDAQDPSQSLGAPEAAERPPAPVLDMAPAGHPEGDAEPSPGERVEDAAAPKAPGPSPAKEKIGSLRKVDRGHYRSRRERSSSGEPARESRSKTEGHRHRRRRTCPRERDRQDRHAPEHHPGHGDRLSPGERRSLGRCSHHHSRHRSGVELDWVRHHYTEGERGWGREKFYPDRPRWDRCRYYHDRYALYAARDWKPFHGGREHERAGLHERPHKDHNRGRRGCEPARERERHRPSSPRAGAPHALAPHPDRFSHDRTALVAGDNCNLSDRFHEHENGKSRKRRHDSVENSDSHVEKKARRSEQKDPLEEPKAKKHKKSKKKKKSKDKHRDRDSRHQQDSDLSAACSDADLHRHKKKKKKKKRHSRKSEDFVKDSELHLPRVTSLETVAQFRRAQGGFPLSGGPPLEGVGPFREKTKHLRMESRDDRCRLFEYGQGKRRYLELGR
Summary of the method: (§1)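 Each value is an average log2 ratio of fragment to vehicle, tested by unpaired t-test. The underlying Spectronaut label-free quantities were global-median-normalised, and only proteins with ≥2 unique peptides were included. Triplicate HEK293T lysate samples (495 µg) were exposed to fragment at 200 µM or vehicle for 3 h, then to Biotin-Ahx-Ub-VS at 0.5 µM final for 1 h, before NeutrAvidin enrichment of labelled DUBs, LysC and trypsin digestion, and diaPASEF LC-MS/MS.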

USP46 = USP46 (UniProt P62068)
Summary of the method: as §1

USP47 = target: T2, USP47 (UniProt Q96K76)
T2 sequence (whole entry): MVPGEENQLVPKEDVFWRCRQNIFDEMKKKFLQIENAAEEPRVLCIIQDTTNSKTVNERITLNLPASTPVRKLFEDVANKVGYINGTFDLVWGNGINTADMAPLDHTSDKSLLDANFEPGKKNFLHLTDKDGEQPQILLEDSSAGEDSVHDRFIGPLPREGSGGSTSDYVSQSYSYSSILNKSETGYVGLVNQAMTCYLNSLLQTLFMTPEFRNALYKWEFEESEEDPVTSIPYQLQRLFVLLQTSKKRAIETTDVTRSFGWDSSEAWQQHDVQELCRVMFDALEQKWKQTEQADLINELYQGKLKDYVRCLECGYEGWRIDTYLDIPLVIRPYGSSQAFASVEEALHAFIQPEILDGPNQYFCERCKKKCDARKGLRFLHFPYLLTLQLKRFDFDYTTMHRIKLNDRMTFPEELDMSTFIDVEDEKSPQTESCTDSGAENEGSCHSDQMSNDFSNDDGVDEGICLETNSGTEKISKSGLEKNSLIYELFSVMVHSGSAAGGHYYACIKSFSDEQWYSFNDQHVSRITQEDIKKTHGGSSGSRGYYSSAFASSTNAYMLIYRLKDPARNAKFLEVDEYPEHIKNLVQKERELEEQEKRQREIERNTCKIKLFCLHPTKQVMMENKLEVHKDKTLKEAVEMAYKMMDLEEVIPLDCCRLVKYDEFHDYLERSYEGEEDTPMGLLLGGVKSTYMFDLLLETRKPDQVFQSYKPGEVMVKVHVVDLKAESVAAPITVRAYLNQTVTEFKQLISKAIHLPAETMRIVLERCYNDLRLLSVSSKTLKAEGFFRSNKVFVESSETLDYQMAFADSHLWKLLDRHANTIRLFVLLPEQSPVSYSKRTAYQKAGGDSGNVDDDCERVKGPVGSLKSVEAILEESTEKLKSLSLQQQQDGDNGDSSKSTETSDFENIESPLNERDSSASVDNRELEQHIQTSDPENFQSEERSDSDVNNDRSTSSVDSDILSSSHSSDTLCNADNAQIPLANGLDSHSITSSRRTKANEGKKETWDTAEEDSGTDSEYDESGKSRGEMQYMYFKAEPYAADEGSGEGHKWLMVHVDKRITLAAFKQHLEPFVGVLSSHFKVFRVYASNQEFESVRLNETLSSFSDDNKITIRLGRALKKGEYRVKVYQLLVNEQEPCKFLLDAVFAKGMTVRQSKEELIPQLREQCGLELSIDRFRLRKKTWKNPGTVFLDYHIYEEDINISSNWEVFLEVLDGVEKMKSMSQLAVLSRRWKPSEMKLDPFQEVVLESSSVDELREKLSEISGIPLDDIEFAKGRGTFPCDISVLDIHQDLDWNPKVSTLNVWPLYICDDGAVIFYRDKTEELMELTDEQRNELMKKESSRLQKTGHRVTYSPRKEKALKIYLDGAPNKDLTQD
Summary of the method: as §1

USP48 = target: T3, USP48 (UniProt Q86UV5)
T3 sequence (whole entry): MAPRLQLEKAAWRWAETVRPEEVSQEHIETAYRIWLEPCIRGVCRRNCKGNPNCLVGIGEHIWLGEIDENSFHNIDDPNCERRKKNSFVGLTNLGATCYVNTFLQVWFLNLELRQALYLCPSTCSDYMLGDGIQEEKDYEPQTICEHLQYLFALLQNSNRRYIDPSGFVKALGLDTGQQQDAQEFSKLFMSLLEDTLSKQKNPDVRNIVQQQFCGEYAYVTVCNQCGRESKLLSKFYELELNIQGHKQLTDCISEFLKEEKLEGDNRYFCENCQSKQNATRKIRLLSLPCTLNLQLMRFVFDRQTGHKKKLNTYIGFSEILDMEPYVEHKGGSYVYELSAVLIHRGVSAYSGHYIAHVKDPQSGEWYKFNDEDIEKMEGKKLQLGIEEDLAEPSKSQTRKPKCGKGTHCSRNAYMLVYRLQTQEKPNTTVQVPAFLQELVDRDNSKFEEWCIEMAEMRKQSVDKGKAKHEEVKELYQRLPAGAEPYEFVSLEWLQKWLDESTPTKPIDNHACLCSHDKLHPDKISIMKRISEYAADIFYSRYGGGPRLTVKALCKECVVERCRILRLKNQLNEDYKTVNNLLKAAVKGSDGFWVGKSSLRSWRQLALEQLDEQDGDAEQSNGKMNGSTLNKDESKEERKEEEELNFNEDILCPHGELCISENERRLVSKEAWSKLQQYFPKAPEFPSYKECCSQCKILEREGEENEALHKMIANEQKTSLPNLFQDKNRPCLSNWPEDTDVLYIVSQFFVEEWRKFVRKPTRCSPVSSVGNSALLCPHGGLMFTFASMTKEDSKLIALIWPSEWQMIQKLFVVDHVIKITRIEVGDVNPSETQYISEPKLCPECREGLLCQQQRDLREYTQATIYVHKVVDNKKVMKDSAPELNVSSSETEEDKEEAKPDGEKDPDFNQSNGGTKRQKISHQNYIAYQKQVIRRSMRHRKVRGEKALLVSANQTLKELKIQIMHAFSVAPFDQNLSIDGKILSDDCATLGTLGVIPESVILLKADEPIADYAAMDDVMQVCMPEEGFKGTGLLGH
Summary of the method: as §1

USP5 = target: T4, USP5 (UniProt P45974)
T4 sequence (whole entry): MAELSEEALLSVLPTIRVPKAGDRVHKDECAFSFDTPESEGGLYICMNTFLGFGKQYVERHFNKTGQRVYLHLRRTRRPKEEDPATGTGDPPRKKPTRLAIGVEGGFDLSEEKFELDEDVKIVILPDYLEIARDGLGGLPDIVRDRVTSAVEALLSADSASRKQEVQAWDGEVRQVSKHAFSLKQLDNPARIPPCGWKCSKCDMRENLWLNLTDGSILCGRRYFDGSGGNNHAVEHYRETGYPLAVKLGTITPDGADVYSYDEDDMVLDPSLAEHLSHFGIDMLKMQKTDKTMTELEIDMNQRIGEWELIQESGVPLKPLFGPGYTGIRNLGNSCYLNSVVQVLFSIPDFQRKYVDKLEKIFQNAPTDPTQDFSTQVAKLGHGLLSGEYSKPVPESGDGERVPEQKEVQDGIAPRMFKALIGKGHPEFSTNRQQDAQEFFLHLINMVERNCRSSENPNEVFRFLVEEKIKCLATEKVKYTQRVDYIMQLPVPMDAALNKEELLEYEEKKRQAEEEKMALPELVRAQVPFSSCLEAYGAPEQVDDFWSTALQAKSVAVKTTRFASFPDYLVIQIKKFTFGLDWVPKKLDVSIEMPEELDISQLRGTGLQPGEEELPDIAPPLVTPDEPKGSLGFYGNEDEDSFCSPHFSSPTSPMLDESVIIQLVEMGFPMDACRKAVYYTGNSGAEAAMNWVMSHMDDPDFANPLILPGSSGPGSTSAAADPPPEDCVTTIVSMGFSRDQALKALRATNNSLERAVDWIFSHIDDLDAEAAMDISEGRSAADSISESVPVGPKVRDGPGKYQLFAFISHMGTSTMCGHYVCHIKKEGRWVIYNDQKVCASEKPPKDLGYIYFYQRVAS
Summary of the method: as §1

USP54 = USP54 (UniProt Q70EL1)
Summary of the method: as §1

USP7 = USP7 (UniProt Q93009)
Summary of the method: as §1

USP8 = target: T5, USP8 (UniProt P40818)
T5 sequence (whole entry): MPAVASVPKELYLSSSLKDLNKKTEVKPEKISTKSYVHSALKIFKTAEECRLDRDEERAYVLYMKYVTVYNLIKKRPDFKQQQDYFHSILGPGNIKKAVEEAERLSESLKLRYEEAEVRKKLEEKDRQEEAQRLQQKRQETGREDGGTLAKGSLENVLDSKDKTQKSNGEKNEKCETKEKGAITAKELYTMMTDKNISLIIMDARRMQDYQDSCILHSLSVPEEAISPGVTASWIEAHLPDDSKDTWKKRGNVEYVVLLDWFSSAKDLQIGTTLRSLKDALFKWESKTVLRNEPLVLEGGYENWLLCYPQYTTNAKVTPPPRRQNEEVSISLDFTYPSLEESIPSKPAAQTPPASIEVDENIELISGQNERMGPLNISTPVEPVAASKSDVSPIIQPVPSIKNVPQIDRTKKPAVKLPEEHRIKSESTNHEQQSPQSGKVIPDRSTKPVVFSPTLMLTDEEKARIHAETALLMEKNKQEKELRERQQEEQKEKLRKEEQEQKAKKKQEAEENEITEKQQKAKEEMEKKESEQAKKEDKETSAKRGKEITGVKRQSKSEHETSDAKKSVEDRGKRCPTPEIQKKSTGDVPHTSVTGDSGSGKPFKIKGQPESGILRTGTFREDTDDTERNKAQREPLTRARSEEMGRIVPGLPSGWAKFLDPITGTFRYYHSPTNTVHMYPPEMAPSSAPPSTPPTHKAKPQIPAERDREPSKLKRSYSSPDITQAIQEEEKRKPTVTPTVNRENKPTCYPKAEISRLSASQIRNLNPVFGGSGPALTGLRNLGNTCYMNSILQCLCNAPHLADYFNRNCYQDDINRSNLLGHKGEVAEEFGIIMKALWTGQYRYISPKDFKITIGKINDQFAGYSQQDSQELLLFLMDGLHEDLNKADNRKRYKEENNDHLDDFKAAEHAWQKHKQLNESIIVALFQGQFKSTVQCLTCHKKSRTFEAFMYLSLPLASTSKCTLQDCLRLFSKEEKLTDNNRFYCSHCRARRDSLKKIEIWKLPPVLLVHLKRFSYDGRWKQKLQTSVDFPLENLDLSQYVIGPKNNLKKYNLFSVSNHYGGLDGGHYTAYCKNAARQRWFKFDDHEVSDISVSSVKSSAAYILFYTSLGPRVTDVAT
Summary of the method: as §1

USP9X = USP9X (UniProt Q93008)
Summary of the method: as §1

UniProt O00487 = target: UniProt O00487
Summary of the method: as §1

Measured: log2 ratio of Biotin-Ahx-Ub-VS probe labelling

USP54, sequence (Q70EL1 whole entry): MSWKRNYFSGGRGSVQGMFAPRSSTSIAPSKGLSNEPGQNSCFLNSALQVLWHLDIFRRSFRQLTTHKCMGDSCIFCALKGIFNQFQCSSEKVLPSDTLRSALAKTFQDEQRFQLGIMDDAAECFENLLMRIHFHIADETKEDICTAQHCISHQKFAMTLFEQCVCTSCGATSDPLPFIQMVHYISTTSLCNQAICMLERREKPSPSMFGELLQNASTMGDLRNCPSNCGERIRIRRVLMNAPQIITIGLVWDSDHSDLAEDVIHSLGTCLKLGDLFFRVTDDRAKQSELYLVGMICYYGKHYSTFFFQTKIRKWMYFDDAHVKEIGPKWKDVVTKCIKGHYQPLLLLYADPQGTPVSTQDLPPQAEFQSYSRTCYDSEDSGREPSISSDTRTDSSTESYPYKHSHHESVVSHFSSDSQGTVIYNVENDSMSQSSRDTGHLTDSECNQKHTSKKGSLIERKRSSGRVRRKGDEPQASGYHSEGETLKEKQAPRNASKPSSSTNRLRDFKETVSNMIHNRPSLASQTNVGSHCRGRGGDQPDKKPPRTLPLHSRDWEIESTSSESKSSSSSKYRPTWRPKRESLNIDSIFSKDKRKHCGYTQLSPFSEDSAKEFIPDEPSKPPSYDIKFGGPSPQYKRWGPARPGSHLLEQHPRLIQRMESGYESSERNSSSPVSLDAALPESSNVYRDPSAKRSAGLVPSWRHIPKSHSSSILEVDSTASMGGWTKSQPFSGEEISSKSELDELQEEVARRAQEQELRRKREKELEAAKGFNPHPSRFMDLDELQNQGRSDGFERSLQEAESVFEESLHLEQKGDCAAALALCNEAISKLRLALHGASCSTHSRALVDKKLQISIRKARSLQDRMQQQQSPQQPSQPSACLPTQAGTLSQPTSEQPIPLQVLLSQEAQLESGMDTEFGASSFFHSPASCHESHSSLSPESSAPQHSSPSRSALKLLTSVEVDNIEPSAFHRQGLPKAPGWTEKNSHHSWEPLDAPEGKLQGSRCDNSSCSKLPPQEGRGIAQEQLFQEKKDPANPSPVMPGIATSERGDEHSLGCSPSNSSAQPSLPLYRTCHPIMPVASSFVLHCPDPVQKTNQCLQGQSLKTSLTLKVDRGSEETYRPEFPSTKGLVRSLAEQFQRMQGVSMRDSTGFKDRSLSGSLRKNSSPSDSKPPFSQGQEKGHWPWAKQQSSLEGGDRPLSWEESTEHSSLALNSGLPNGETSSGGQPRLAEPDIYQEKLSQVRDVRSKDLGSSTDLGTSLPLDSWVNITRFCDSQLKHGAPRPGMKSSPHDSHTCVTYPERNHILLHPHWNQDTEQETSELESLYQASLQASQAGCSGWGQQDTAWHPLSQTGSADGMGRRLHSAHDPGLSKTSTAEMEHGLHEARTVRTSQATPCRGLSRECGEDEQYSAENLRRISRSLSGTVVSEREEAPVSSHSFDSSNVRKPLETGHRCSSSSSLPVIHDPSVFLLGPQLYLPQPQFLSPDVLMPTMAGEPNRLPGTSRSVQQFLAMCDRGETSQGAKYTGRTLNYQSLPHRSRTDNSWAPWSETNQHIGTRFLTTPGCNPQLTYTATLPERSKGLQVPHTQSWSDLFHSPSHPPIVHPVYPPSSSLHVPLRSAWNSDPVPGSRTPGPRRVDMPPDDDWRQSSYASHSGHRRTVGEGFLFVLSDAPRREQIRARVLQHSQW
UniProt O00487, sequence (O00487 whole entry): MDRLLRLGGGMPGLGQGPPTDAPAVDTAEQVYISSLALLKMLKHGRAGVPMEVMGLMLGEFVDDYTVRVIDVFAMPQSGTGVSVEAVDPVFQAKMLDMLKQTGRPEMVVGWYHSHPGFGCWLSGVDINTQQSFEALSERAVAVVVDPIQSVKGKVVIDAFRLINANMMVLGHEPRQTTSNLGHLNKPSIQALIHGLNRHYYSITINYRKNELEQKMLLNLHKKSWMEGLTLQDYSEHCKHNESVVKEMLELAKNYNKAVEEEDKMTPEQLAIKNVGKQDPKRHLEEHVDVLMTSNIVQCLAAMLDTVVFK
USP7, sequence (Q93009 whole entry, looked up): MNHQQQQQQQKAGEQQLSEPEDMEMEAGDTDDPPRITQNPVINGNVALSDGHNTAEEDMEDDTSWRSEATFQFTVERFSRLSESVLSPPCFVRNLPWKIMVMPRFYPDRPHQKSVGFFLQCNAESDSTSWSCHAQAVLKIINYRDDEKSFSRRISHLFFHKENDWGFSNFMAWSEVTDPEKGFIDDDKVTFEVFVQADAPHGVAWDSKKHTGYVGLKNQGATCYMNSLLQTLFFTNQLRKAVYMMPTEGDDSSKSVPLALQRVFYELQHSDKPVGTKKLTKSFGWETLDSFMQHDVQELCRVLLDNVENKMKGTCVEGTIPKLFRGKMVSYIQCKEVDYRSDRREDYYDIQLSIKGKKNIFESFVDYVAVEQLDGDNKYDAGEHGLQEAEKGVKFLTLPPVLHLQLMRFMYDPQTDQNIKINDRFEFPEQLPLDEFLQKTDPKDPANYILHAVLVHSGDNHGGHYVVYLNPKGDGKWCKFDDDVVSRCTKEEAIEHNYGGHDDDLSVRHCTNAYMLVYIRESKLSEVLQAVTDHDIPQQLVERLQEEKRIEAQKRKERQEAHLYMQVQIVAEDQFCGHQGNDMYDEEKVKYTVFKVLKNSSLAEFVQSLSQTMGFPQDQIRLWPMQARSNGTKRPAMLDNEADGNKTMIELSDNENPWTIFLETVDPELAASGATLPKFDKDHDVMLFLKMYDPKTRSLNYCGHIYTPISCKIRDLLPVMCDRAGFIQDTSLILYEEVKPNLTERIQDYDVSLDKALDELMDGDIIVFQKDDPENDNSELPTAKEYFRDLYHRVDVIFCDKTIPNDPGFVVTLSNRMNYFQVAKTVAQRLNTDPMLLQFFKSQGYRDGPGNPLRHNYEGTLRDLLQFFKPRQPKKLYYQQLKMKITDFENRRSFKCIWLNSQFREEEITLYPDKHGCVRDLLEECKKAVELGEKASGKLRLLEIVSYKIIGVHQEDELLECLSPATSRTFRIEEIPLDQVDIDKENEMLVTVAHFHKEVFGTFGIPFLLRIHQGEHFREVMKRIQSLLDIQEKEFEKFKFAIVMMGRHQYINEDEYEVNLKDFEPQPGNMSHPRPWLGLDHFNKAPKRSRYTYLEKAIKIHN
USP46, sequence (P62068 whole entry): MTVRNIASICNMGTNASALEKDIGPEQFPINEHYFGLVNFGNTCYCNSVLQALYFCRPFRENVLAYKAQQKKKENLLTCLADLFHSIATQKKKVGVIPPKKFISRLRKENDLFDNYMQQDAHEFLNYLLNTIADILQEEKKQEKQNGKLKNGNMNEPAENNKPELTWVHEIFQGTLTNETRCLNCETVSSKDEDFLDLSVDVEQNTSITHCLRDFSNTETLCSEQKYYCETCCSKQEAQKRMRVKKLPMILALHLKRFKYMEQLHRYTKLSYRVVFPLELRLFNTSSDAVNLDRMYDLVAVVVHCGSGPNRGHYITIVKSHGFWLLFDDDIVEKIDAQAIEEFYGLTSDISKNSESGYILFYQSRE

CC(NC(=O)CCl)c1cccc(Cl)c1 (stereo not given)
inactive: USP42 -0.459 | USP46 -0.115 | USP47 -0.252 | USP48 -0.283 | USP5 0.0893 | USP54 0.882 | USP7 -0.385 | USP8 -0.413 | USP9X -0.388 | UniProt O00487 -0.18
